Experiment in all cases: NCI-60 one-dose screen, 48 h (100 = growth as untreated, 0 = no growth, -100 = all killed)
Common to all, as to details: 10 µM unless noted

Assay [1] concerns NCI-H23 lung.
In assay [2] the test system is NCI-H322M lung.
Assay [3] has as its system HOP-62 NSCLC.
For assay [4], the system named is NCI-H460 lung.
Assay [5] deals with HOP-92 NSCLC.
Assay [6] deals with NCI-H522 lung.
Assay [7] relates to A549/ATCC NSCLC.
In assay [8] the test system is 786-0 renal.
The test system of assay [9] is COLO 205 colon.
The subject of assay [10] is DU-145 prostate.
In assay [11] the test system is K-562 leukemia.
For assay [12], the system named is MALME-3M melanoma.
Assay [13] has as its system MDA-MB-231 breast.
In assay [14] the test system is RXF 393 renal.
For assay [15], the system named is SF-268 CNS.
The test system of assay [16] is SF-295 CNS.
Assay [17] has as its system SF-539 CNS.
For assay [18], the system named is UACC-257 melanoma.
The subject of assay [19] is M14 melanoma.
Assay [20] concerns HCT-15 colon.

The panel holds about 83,000 compounds, 20% with a hit somewhere; the sample as a whole holds those more often.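 Interpretation: 100, growth as untreated; towards 0, rising growth inhibition; 0, no net growth; 0 to -100, cell death. Compounds scoring below 10 were considered active.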 Unmarked numbers belong to inactive results. Activity calls are given as the source filed them.

The values that follow come from PubChem BioAssay (NCI).

For `NC1C(N)C(N)C1N` (stereo not given), the growth was 102% in assay [1]; 99.7% in assay [2]; 104% in [3]; 113% in assay [4]; 79.6% in [5]; 91.5% in [6]. For the same compound, the growth in [7] was 99.8%; in assay [8], 105%; in assay [9], 107%; in assay [10] it was 134%; in assay [11] it was 99.5%; in assay [12] it was 114%. The growth in assay [13] is 94.2%; in [14], 125%; in assay [15], 109%; in [16] it was 126%; in assay [17], 100%; in assay [18] it was 101%. Besides, the values for the growth in [19] and in assay [20] were 101% and 109%, respectively.

For `CCOC(=O)CSc1c(-c2ccccc2)c2cc(Cl)ccc2[nH]c1=O`, the growth in assay [1] is 101%; in assay [2] it was 94.9%; in assay [3], 94.5%; in [4], 101%; in assay [5], 100%; in [6], 91.2%. The growth is 102% in assay [7]; 97.1% in assay [8]; 110% in assay [9]; 103% in assay [10]; 84.1% in [11]; 114% in assay [12]. Moreover, the growth is 104% in assay [13]; 103% in assay [14]; 102% in [15]; 69.6% in [16]; 107% in assay [17]; 120% in [18]. In addition, the figures for the growth in assay [19] and in assay [20] were 104% and 91.7%, respectively.

On to `CC(=S)NC(=O)C(=O)/C=C1/NC(=O)C(=O)S1`, for which the growth is 97.4% in [1]; 105% in [2]; 100% in [3]; 107% in assay [4]; 96.5% in assay [5]; 105% in assay [6]. Besides, the growth in assay [7] was 111%; in assay [8], 103%; in assay [9], 124%; in assay [10] it was 111%; in assay [11] it was 110%; in assay [12], 107%. The growth in [13] was 103%; in [14], 110%; in assay [15] it was 100%; in assay [16], 101%; in assay [17], 102%; in [18], 108%. Besides, the growth in assay [19] was 106%; in assay [20], 102%.

As to `COc1ccc(Cn2cc(Cn3c(=O)c(-c4nc5ccccc5[nH]4)cc4ccccc43)nn2)c(OC)c1OC`, the growth in assay [1] was 4.71% (active); in [2], 18%; in assay [3], 9.29% (active); in assay [4], 1.94% (active); in assay [5], -2.19% (active); in assay [6], -1.1% (active). Besides, the growth in assay [7] was 9.33% (active); in assay [8], -50.1% (active); in assay [9] it was 13.5%; in assay [10], -59.6% (active); in assay [11] it was 9.91% (active); in [12], 24.6%. Further, the growth is 1.9% (active) in assay [13]; -28.4% (active) in assay [14]; 2.39% (active) in [15]; 1.99% (active) in assay [16]; -28.6% (active) in assay [17]; 46.9% in assay [18]. Moreover, the growth in assay [19] was -50.3% (active); in [20], 11.1%.

Regarding `COc1ccc(Cn2cc(Cn3cc(C=C4C(=O)NC(=O)NC4=O)c4ccccc43)nn2)cc1`, the growth is 62.7% in assay [1]; 90.1% in assay [2]; 92.4% in assay [3]; 48% in assay [4]; 84.5% in assay [5]; 89.9% in [6]. Also, the growth is 112% in [7]; 96.7% in assay [8]; 108% in [9]; 92.1% in assay [10]; 50.4% in [11]; 85.5% in assay [12]. Moreover, the growth in assay [13] is -96.3% (active); in [14] it was 77.9%; in assay [15], 83.3%; in assay [16], 77.1%; in assay [17], 88.3%; in assay [18], 96.4%. The growth was 82.4% in [19] and 85.9% in [20].

Regarding `CN1C(=O)N(C)C2C1NN=c1s/c(=C\c3c[nH]c4ccccc34)c(=O)n12` (stereo not given), the growth in [1] is 38.7%; in assay [2], 50.4%; in assay [3] it was 49.2%; in assay [4], 1.56% (active); in assay [5], 114%; in assay [6], 11.5%. Further, the growth in assay [7] is 24.3%; in [8], 23.4%; in assay [9], -53.4% (active); in assay [10], 5.09% (active); in [11], 8.94% (active); in assay [12], 60.6%. In addition, the growth in assay [13] was 34.7%; in assay [14], 44.5%; in assay [15] it was 39.1%; in [16], 12.8%; in assay [17] it was 2.32% (active); in assay [18], 79.5%. Besides, the growth in [19] is 12.3%; in assay [20], 11.8%.

For the compound `Cc1c(-c2noc(-c3ccc([N+](=O)[O-])cc3)n2)no[n+]1[O-]`, the growth in assay [1] was 86%; in [2], 88.4%; in [3] it was 86.1%; in [4], 103%; in assay [5], 85.2%; in assay [6], 102%. Further, the growth in [7] is 111%; in [8], 99.5%; in assay [9], 113%; in assay [10], 99.9%; in assay [11], 93.7%; in assay [12], 99.5%. Besides, the growth was 95.4% in [13]; 102% in assay [14]; 92.6% in assay [15]; 99.9% in [16]; 97.4% in assay [17]; 106% in [18]. Also, the growth in assay [19] was 93.8%; in assay [20], 93.1%.

As to `c1ccc(-c2ccc(-c3nc4ccccc4[nH]3)cc2)cc1`, the growth in [1] was 94%; in assay [2], 98.9%; in [3], 80.5%; in assay [4] it was 95.6%; in [5] it was 69.7%; in [6] it was 94.3%. The growth in assay [7] is 91.8%; in assay [8], 88%; in assay [9], 102%; in [10], 95.2%; in assay [11], 7.32% (active); in assay [12], 92.4%. In addition, the growth was 64.3% in assay [13]; 92.1% in [14]; 77.8% in assay [15]; 101% in [16]; 99% in assay [17]; 98% in assay [18]. Also, the growth was 93.8% in assay [19] and 78.5% in assay [20].
